Hits are enriched below; roughly 5.2% of the tested compounds scored in any of these assays.
PLK1 PBD block: inhibitors of human PLK1 polo-box domain binding. Potency, µM, usual class: inhibitors. Plk1 PBD binding of FITC phosphopeptide, fluorescence polarization. P53350. actives 2.8% (n = 360,000); note: series mostly up to about 57 µM; nearly all actives have a fitted effect of over 65% in size
mIDH1 inhibitor: blocks human mutant IDH1 R132H enzyme. O75874. IDH1-R132H enzyme, NADPH consumption, diaphorase/resazurin fluorescence. Potency, µM (series often up to 76.6 µM), actives largely listed as inhibitors. actives 0.093% (n = 390,000); note: nearly all actives have a fitted effect of over 65% in size
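IDH1-R132H (0.5 ug/mL dispensed) in pH 7.5 Tris buffer was preincubated 30 min with compound, then given a substrate mix of 0.016 mM NADPH and 2 mM alpha-KG for 80 min at room temperature; remaining NADPH was read by diaphorase/resazurin fluorescence.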
TrxR1 substrate: is turned over as a substrate by rat TrxR1 | O89049 | purified TrxR1 substrate turnover, NADPH consumption readout | Potency, µM (highest dose often 114 µM) | actives 0.01% (n = 390,000) | AID 588456; note: nearly all actives have a fitted effect of over 50% in size
Target sequence (O89049 whole entry, looked up): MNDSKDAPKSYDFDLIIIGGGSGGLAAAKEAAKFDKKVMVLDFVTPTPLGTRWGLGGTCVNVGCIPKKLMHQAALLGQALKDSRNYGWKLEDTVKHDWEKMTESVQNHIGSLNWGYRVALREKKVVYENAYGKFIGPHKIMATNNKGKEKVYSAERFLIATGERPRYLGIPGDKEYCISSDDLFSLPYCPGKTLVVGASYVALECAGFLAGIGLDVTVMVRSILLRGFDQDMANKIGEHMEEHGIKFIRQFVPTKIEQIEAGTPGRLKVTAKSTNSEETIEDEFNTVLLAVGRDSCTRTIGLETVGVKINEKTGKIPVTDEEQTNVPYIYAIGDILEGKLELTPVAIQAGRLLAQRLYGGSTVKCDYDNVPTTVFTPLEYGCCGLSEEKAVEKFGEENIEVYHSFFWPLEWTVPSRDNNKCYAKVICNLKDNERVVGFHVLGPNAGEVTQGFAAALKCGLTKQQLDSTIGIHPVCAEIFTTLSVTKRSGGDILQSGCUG
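Rat TrxR1, dispensed at 90 nM, was prereduced with 400 uM NADPH (final) for 5 min at ~22 deg C, then incubated with compound 15 min before 400 uM selenite. A first-read NADPH fluorescence drop versus no-compound background flagged substrates.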
Sfp inh: blocks B. subtilis Sfp PPTase activity; Q9F4F7; Biochemical Sfp PPTase activity, qHTS; Potency, µM, hits mostly inhibitors; actives 3.5% (n = 310,000); AID 1490;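 note: the enzyme is Sfp with the accession as filed and its product quenches rhodamine fluorescence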
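Fluorescence-quenching assay with 15 nM Sfp, 5 uM rhodamine-CoA and 12.5 uM BHQ-2-labelled ybbR peptide in pH 7.6 Hepes/MgCl2 buffer. Enzyme was pre-incubated with compound for 15 min at room temperature. Rate was taken from the 30-min fluorescence change (525/598 nm).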
TrxR1 inh: rat TrxR1 inhibition; O89049; recombinant rTrxR1, NADPH fluorescence consumption, selenite substrate; Potency, µM (highest dose often 114 µM), most hits filed as inhibitors; actives 1% (n = 390,000); note: nearly all actives have a fitted effect of over 65% in size
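Rat TrxR1 (90 nM in the dispensed reagent) was pre-reduced with 400 uM NADPH for 5 min at room temperature, then incubated with compound for 15 min. After 400 uM selenite was added, NADPH fluorescence (Ex 340/Em 450 nm) was followed for 8 min.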
VDR inhibitor: vitamin D3 receptor (human) inhibition; P11473; VDR-SRC2-3 peptide fluorescence polarization, 2 h; Potency, µM, usual class: inhibitors; actives 0.93% (n = 400,000)
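Signal is fluorescence polarization, reporting how far test compounds block the interaction of VDR with the SRC2-3 coregulator peptide after a 2 h room-temperature incubation.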
A number is an active result; i = inactive; ? = inconclusive; nt = no result shown. Calls come from the whole dose curve; as a rule, active = well fitted curve in the direction sought with a large enough effect; inconclusive = small, poorly fitted or top-dose-only effect, or another doubt; inactive = no such curve, though single readings can be large; an effect the other way counts as inactive or inconclusive.

SMILES | PLK1 PBD block | mIDH1 inhibitor | TrxR1 substrate | Sfp inh | TrxR1 inh | VDR inhibitor
CC(Nc1nc(=S)nc(Nc2ccc(F)cc2)[nH]1)c1ccccc1 (stereo not drawn) | 13µM | i | i | 45µM | i | ?
COC(=O)CSc1nnc(NC(=O)c2ccc3c(c2)OCO3)s1 | i | i | i | i | i | i
O=C1/C(=C\c2ccco2)SC(=S)N1c1ccc(O)cc1 | i | i | i | 15.8µM | i | i
COc1ccccc1CN1CC[C@@]2(CCCN(C(=O)c3c(C)noc3C)C2)C1 | nt | nt | nt | i | nt | ?
CC(NC(=O)CCl)c1ccc(Cl)c(Cl)c1 (stereo not drawn) | i | i | i | i | 40µM | i
Cc1ccc(S(=O)(=O)C(CNC(=O)c2ccc(F)c(F)c2)c2ccco2)cc1 (stereo not drawn) | nt | i | i | nt | i | i
CCN(C(=O)c1ccco1)c1nc(-c2ccc(OC)cc2)cs1 | i | i | i | 89µM | i | i
COc1ccc(C(=O)NCC2(c3ccccc3)CCOCC2)cc1[N+](=O)[O-] | 12µM | i | i | i | i | ?
CCN(CC)C(=O)c1sc2c(c1C)c(=O)n(Cc1ccccc1)c(=O)n2Cc1cc(C)ccc1C | nt | i | i | nt | i | i
CCOc1ccc(NC(=S)N2CCC(C(N)=O)CC2)cc1 | i | i | i | i | i | i
CCn1nc(-c2ccccc2C)nc2c(=O)n(C)c(=O)nc1-2 | nt | nt | 14.1µM | nt | ? | ?
CC(=O)OCCOc1nc(NC(C)C)nc(NC(C)C)n1 | 30µM | i | i | i | i | ?
CC(NC(=O)c1ccccc1)c1nc2ccccc2n1Cc1ccccc1F (stereo not drawn) | nt | nt | nt | i | nt | nt
O=C(CCCNC(=O)c1ccc(Cl)cc1)NCc1ccc(F)cc1 | 27µM | i | i | i | i | ?
COc1cc(/C=C/C(C)=O)cc(OC)c1OC | 30µM | i | i | i | i | i
C/C=C/c1cccc(-c2nc(C(=O)N3CCCCC3)cc3c2[C@H](CCO)N(C(=O)NC(C)C)C3)c1 | i | nt | nt | nt | nt | nt
COc1cccc(OCCCCn2c(-c3ccc(Cl)cc3)nc3ccccc3c2=O)c1 | nt | i | i | nt | i | i
CC1(C)OC2C(CO)OC(n3cnc4c(=S)nc[nH]c43)C2O1 (stereo not drawn) | i | i | i | 15.8µM | i | i
COc1cc2c(cc1OC)C1O[C@](CCCCN3C(=O)c4ccccc4C3=O)(C2)OC2=C1C(=O)c1ccccc1C2=O | nt | nt | nt | i | nt | nt
Cc1nnc(C)n1/N=C/c1cccn1C | 2.99µM | i | i | i | i | i
CCCCCCCCC[n+]1cccc2c3ccccc3ccc21 | i | i | i | i | i | i
O=C(O)c1ccc(N2CC3CC(C2)c2cccc(=O)n2C3)c(NC(=S)Nc2ccc(Cl)cc2Cl)c1 (stereo not drawn) | 11.9µM | i | i | 50.1µM | ? | ?
CCOC(=O)C1=C(CC)OC(N)=C(C#N)C1c1ccc(OC)cc1OC (stereo not drawn) | i | i | i | i | i | i
CCOC(=O)c1c(-c2ccc(C)cc2)csc1NC(=O)C1CCCO1 (stereo not drawn) | i | i | i | i | i | i
COc1ccc(C)cc1NC(=O)c1sc2nc(-c3ccc(F)cc3)cn2c1C | nt | i | i | nt | i | i
SMILES | PLK1 PBD block | mIDH1 inhibitor | TrxR1 substrate | Sfp inh | TrxR1 inh | VDR inhibitor
c1cncc(-c2cc(NCc3cccs3)ncn2)c1 | nt | nt | nt | i | nt | i
COc1ccc(C2/C=C\CN(CC(C)C)C(Cc3ccccc3)C(=O)N2Cc2ccc(F)cc2)cc1 (stereo not drawn) | nt | nt | i | i | i | i
COc1ccc(-c2csc(Nc3ccc(S(=O)(=O)Nc4cc(OC)nc(OC)n4)cc3)n2)cc1 | 24µM | i | i | ? | i | i
Clc1ccc(-c2noc3ncnc(NCCCN4CCN(c5ccccc5)CC4)c23)cc1 | nt | i | i | nt | i | i
COc1ccc(C2CC(c3ccccc3)=NN2c2ccc(N)cc2)cc1 (stereo not drawn) | i | i | i | i | i | i
O=C(O)c1[nH]c2ccccc2c1NS(=O)(=O)c1ccc(F)cc1 | ? | i | i | i | i | i
Cc1cc(NC(=O)CCCC(=O)NCc2ccccc2)no1 | i | i | i | i | i | i
COc1ccc(Cl)cc1NC(=S)N(Cc1ccc(C(=O)O)cc1)Cc1ccc(OC)c(OC)c1 | ? | i | i | 39.8µM | i | i

Screening data deposited in PubChem by National Center for Advancing Translational Sciences (NCATS).
